# A selection: hits, their analogues and other compounds. The true share with any hit is near 4.9%.
# Calb FLC: affects C. albicans growth with fluconazole | C. albicans CaCi-2 (fluconazole-resistant clinical isolate) + fluconazole, Alamar Blue growth, 48 h | growth inhibition, % (test concentration not listed) | 0.57% of 300,000 active | AID 1979;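 active = growth inhibition above about 58% in most replicates, limit read from the data, passing the limit was not always enough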;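 note: all wells also contain fluconazole at 8 µg/ml as a sub-toxic cotreatment; 0% = median of DMSO wells and 100% = median of geldanamycin control wells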
# Beta cell apopt: beta cell apoptosis inhibition | INS-1E cytokine-induced death, ATP luminescence, 48 h; percent of positive-control rescue, neutral wells zero | protection from apoptosis, % (test concentration not listed) | 0.8% of 300,000 active;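 active = Every replicate reaches about 75%, or at least half do and their mean reaches it too, limit read from the data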;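 note: 0% = cytokine-treated negative control wells and 100% = positive control rescue; higher means more ATP so stronger rescue from cytokine killing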
# PP1 inh: blocks human PP1-alpha phosphatase, a PP5 counter-screen; P62136; purified PP1alpha, OMFP fluorescence; inhibition, % at 6.7 µM; 0.9% of 320,000 active; AID 2235;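 active = inhibition above the mean inhibition of all tested compounds plus 3 SD, computed separately for each screening campaign, cut at about 15% in these data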
# CSC inhib: cancer stem cell inhibition | inhibition, % at 7.5 µM | cancer stem cell-like cells viability, luminescence | AID 2717 | 1.1% of 300,000 active; in the data active = inhibition above about 75%; tested in HMLE shEcad cells
# Mdm2-MdmX inh: inhibitors of human Mdm2/MdmX interaction; SaOS-2 split-luciferase Mdm2/MdmX complementation, luminescence; O15151+Q00987; AID 485346; inhibition, % at 8 µM; 3% of 330,000 active;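 active = inhibition of at least 50% at 8 µM in the primary screen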
# PP5 primary: inhibitors of human protein phosphatase 5 (PP5). 0.18% of 320,000 active. P53041. inhibition, % at 6.7 µM. purified PP5c, OMFP substrate fluorescence;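 active = inhibition above the campaign's mean inhibition across all tested compounds plus 3 SD, cut at about 9.5% in these data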;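 note: 0% = DMSO only and 100% = 100 µM cantharidin control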
# Target sequence (P53041 whole entry, looked up): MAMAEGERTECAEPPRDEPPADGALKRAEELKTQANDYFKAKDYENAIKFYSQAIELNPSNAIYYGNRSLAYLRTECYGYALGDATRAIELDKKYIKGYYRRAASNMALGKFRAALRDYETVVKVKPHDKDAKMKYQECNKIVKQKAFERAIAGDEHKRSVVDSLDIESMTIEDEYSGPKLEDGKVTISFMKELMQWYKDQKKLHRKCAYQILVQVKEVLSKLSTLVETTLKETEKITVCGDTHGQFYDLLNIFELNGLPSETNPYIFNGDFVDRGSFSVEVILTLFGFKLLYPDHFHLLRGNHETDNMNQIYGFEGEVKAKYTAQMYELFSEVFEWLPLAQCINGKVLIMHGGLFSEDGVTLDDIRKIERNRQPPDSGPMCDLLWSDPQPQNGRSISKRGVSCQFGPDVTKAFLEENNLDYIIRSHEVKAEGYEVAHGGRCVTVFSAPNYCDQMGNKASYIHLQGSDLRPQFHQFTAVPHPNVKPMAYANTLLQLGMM
# Mdm2-MdmX conf: confirmation of human Mdm2/MdmX interaction inhibitors | shares compounds with Mdm2-MdmX inh | Mdm2-MdmX binding, luminescent assay | 55% of 10,000 active | inhibition, % at 8 µM; in the data active = inhibition above about 40%
# FLuc counter: inhibits full-length luciferase, flagging false Mdm2/MdmX hits; SaOS-2 full-length luciferase counterscreen, luminescence; AID 504607; shares compounds with Mdm2-MdmX inh; 77% of 6,200 active; inhibition, % at 8 µM;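 active = mean inhibition at 8 µM reaching about 37%, which flags the compound as non-specific, limit read from the data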;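 note: p53-null SaOS-2 cells with luciferase driven by a doxycycline-inducible promoter; compound on cells about two nights before reading with doxycycline added after day one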
# Active calls of the source: *; ? = inconclusive; nt = no result shown.
SMILES,Calb FLC,Beta cell apopt,PP1 inh,CSC inhib,Mdm2-MdmX inh,PP5 primary,Mdm2-MdmX conf,FLuc counter
Cc1ccc(N(NC(=O)C(O)(c2ccccc2)c2ccccc2)C(=O)CCl)cc1,-14.6,-9.0,1.2,21.2,99.6*,1.7,97.2*,56.1*
COc1cccc(/C=N/c2oc(-c3ccccc3)cc2C#N)c1O,-5.0,-4.8,-0.6,-5.4,11.7,2.5,nt,nt
O=[N+]([O-])c1cccc(/C=N/Nc2cc(Cl)nc(-c3ccccc3)n2)c1,3.6,13.8,-3.2,-0.3,66.3*,1.7,9.6,nt
S=C1NCCOCCNC(=S)NCCOCCOCCN1,-25.4,2.3,2.2,2.2,-1.8,-0.6,nt,nt
O=C1N=C(N2CCCCC2)S/C1=C\c1ccccc1F,-2.5,-0.3,-0.3,-0.1,-24.2,-2.0,nt,nt
O=C(COC(=O)Cn1nnc2ccccc21)NC1CCCC1,2.0,-8.9,1.3,-8.6,6.9,-0.3,nt,nt
CCN(CC)S(=O)(=O)c1cccc(-n2c(O)c(C=Nc3ccccc3C(=O)O)c3ccccc3c2=O)c1,-2.9,-15.6,-0.2,34.9,67.2*,-2.3,67.7*,36.5*
CN(C)/N=C/C=C1\CCC/C(=C\c2ccc(F)c(F)c2)C1=O,13.0,18.8,-0.9,84.9*,77.1*,1.6,27.9,44.4*
CN(C)c1ccc(/C=C2\SC(=O)N(CC(O)Cn3c4ccccc4c4ccccc43)C2=O)cc1 (stereo not drawn),-94.2,11.6,6.8,32.1,27.5,0.2,nt,nt
CCCc1sc(N/N=C/c2ccccn2)nc1-c1ccc(F)cc1,17.9,90.9*,0.5,93.4*,69.3*,4.9,35.5,45.1*
COc1cc(C(=O)Nc2ccc(-c3nc4cc(C)ccc4o3)c(O)c2)cc(OC)c1OC,3.2,28.3,-1.0,72.1,74.0*,1.9,52.4*,40.7*
O=C(Nc1ncc(S(=O)(=O)c2ccc([N+](=O)[O-])cc2)s1)c1ccc2ccccc2c1,-11.9,26.4,-0.6,?,70.9*,0.9,32.0,nt
CC(C)c1cccc(C(C)C)c1OC(=O)[C@H]1OC(c2ccc(Br)cc2)=C[C@@H]1c1ccc(Br)cc1,nt,15.7,3.2,111.1*,60.6*,0.8,-3.4,nt
N=c1c(C(=O)NCc2ccc(F)cc2)cc2c(=O)n3ccccc3nc2n1CCCN1CCOCC1,nt,12.4,2.2,-3.0,53.4*,0.3,16.4,nt
COc1ccc(/C=C/C(=O)NC(=S)NNC(=O)c2cccs2)cc1,-0.3,14.5,16.5*,12.0,54.0*,-1.9,53.0*,73.0*
NC(=O)c1nn(-c2ccccc2)nc1NC(=O)Cn1nnc(-c2ccccc2)n1,-4.8,-3.6,5.7,1.2,60.9*,2.6,-6.3,nt
C[n+]1cccc2c(Br)ccc([O-])c21,-3.6,-20.7,1.3,-8.6,-10.0,7.5,nt,nt
CCCOc1ccc(C(=O)CCNC(Cc2c[nH]c3ccccc23)C(=O)O)cc1 (stereo not drawn),-8.8,-17.4,3.1,1.2,86.5*,-2.4,21.1,nt
Cn1nc(-c2ccc(N3CCOCC3)c(NS(=O)(=O)c3ccc(Cl)cc3)c2)c2ccccc2c1=O,nt,6.0,1.6,47.5,67.0*,4.4,36.2,38.1*
O=C(CSc1ccc2c(c1)OCCO2)Nc1ccc(N2CCOCC2)cc1,-5.4,1.9,-1.2,nt,10.5,-0.7,nt,nt
CCOc1ccc(/C=N/NC(=O)CCC(=O)Nc2ccc(F)cc2)cc1,0.8,-0.9,-2.5,-10.6,17.5,0.3,nt,nt
COc1cc(C(=S)N2CCCC2)ccc1OCc1ccc(C)cc1,4.7,2.6,1.6,18.8,-60.7,2.3,nt,nt
CC(NC(=O)CCNS(=O)(=O)c1ccc2c(c1)oc(=O)n2C)c1ccccc1 (stereo not drawn),2.5,1.9,-0.8,-16.8,7.8,-0.9,nt,nt
C[C@H](N)C(=O)N1CCC(C(=O)N[C@@H](Cc2ccccc2)C(=O)Nc2ccc(F)cc2)CC1,5.9,nt,8.8,-6.7,0.2,2.5,nt,nt
CCC(C)Oc1cc(-c2ccnc(Nc3cccc(Cl)c3)n2)ccn1 (stereo not drawn),-11.1,-7.8,-2.1,-6.5,94.7*,5.5,72.8*,25.4
SMILES,Calb FLC,Beta cell apopt,PP1 inh,CSC inhib,Mdm2-MdmX inh,PP5 primary,Mdm2-MdmX conf,FLuc counter
COC(=O)c1cc(C(=O)N2CCN(c3cccc(C)c3C)CC2)cc([N+](=O)[O-])c1,15.8,2.1,3.0,57.3,54.5*,3.5,48.3*,54.2*
O=C1C=CC(=O)N1c1cccc(-c2ccccc2)c1,4.2,0.6,-3.7,57.1,-3.2,-0.7,nt,nt
C=CS(=O)(=O)N(Cc1ccc(Cl)c(Cl)c1)C[C@@H](O)CO,nt,nt,nt,nt,81.0*,nt,83.6*,55.0*
Cc1nc(N2CCN(C)CC2)c2c(C)c(C(=O)Nc3ccc(C)c(F)c3)sc2n1,-6.6,-11.4,0.6,9.5,50.2*,3.9,33.5,nt
c1ccc(-c2noc(CC3CCCCC3)n2)nc1,-12.2,2.0,-3.0,-8.1,-86.6,-0.9,nt,nt
C/C(=N/NC(=O)c1nnn(-c2nonc2N)c1-c1ccccc1)c1ccncc1,5.6,0.5,0.2,-4.3,23.6,4.1,nt,nt
CCCCCCCCCCSc1n[nH]c(N)n1,?,-9.6,0.3,26.0,24.9,5.2,nt,nt
Cc1ccc2c(c1)C(=O)N1[C@H]3c4cc(C)ccc4OC[C@@H]3[C@H](c3ccccc3)[C@]1(C)C(=O)N2,nt,6.6,nt,42.5,54.0*,nt,42.9*,38.2*
CCNC(=S)N=Nc1c(O)n(Cc2ccc(Cl)cc2)c2ccccc12,19.0,18.1,3.6,12.5,33.5,0.8,nt,nt
CCOc1ccc(C(C)=O)cc1COc1cccnc1[N+](=O)[O-],4.5,-6.1,1.6,41.5,57.7*,-3.1,56.8*,45.0*
Cc1ccc(OCC(O)Cn2c(=N)n(CCN3CCCCC3)c3ccccc32)cc1 (stereo not drawn),0.8,28.2,-2.2,23.4,68.5*,1.2,57.9*,47.5*
Cc1cc(OCC(=O)OCC(=O)N(C)Cc2ccccc2C)ccc1Cl,nt,-5.1,0.1,-8.0,5.6,3.3,nt,nt
CCc1ccccc1NC(=O)COc1ccc2c(=O)c(Oc3cc(C)ccc3C)coc2c1,4.8,-3.6,-0.7,-11.7,-1.4,-0.6,nt,nt
O=C(O)c1ccc(C(=O)C(=O)c2ccccc2)cc1,-1.0,3.5,-3.3,nt,10.0,3.0,nt,nt
